Source: PubChem BioAssay (NCI)
About 79,000 compounds went through this panel and 15% of them were active in at least one assay; those are over-represented in the sample as a whole. Rule as the data show it: active = growth inhibition above about 70%; inactive = the rest.

Assays:
[1] = NCI Yeast Anticancer Drug Screen. Data for the rad50 strain (AID 155);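 also: 0% = growth of vehicle-only cultures of the same strain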; conditions: S. cerevisiae rad50 strain growth inhibition; at 50.0 µM; hits give high values
In short: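 Vehicle-treated cultures provide the reference for the growth inhibition reported for compound-exposed, repair-deficient yeast.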

[2] = NCI Yeast Anticancer Drug Screen. Data for the mec2-1 strain (AID 157); conditions: S. cerevisiae mec2-1 strain, at 50.0 µM, hits give high values
In short: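 Mutant yeast (mec2-1) grown with compound; growth inhibition relative to vehicle control reported.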

[3] = NCI Yeast Anticancer Drug Screen. Data for the sgs1 mgt1 strain (AID 161);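 also: 0% = growth of cultures given vehicle only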; conditions: S. cerevisiae sgs1 mgt1 strain, at 50.0 µM, hits give high values
In short: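 Yeast cells carrying a defined DNA-repair defect were exposed to test compounds. Growth inhibition was measured relative to vehicle-treated controls.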

[4] = NCI Yeast Anticancer Drug Screen. Data for the cln2 rad14 strain (AID 165);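 also: 0% = growth equal to vehicle treated cultures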; conditions: S. cerevisiae cln2 rad14 strain, at 50.0 µM, hits give high values
In short: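 Readout is yeast growth inhibition versus vehicle-treated controls, using a strain with cln2 and rad14 alterations exposed to compound.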

[5] = NCI Yeast Anticancer Drug Screen. Data for the bub3 strain (AID 167); conditions: S. cerevisiae bub3 mutant strain, at 50.0 µM, hits give high values
In short: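 Mutant yeast screening strain plus compound; vehicle-treated cultures serve as the 0% inhibition reference.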

[6] = NCI Yeast Anticancer Drug Screen. Data for the mlh1 rad18 strain (AID 175); conditions: S. cerevisiae mlh1 rad18 strain growth inhibition; at 50.0 µM; hits give high values
In short: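 Genetically defined yeast (DNA repair-deficient) exposed to compounds; growth inhibition determined relative to vehicle.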

Measured: growth inhibition

CCCNC(C#N)c1ccc(C(C#N)NCCC)cc1 (stereo unspecified)
inactive: [1] -4.6% | [2] -10.4% | [3] -12.6% | [4] -5.9% | [5] -23.8% | [6] -7.8%

COc1cc2c(cc1OC)C(N)CC2=O (stereo unspecified)
inactive: [1] 3.15% | [2] 1.4% | [3] -7.25% | [4] 3.65% | [5] 0.5% | [6] -75.3%

CSc1nc(Cl)nc2[nH]ncc12
inactive: [1] 11.3% | [2] -5.4% | [3] 1.1% | [4] -17.3% | [5] 4.45% | [6] 30.9%

c1ccc(C2=NC(c3ccccc3)(c3ccccc3)N=C2c2ccccc2)cc1
inactive: [1] 2.75% | [2] 10.7% | [3] -11.2% | [4] -10.1% | [5] -8.55% | [6] 2.5%

CN(C)c1ccc(-c2nc(N)nc3c2CCCC3)cc1
inactive: [1] -12.7% | [2] -12.2% | [3] -13.3% | [4] 22.4% | [5] -6% | [6] -34.2%

CCOC(Nc1ccccc1[N+](=O)[O-])C(=O)c1ccccc1 (stereo unspecified)
inactive: [1] 21.4% | [2] 8.05% | [3] 1.35% | [4] 28.7% | [5] 24.4% | [6] 12.7%

O=C1/C(=C/c2ccc(C(=O)O)cc2)CNC/C1=C\c1ccc(C(=O)O)cc1
inactive: [1] -7.4% | [2] -14.9% | [3] -3.05% | [4] -15.4% | [5] 3.8% | [6] -11.8%

Oc1ccc2ccccc2c1C=NCc1c(O)ccc2ccccc12
inactive: [1] 3.5% | [2] -1.7% | [3] -11.2% | [4] -39.2% | [5] -43.6% | [6] 8.75%

NC(=S)NNC(=O)/C(=C/c1ccc(/C=C(\NC(=O)c2ccccc2)C(=O)NNC(N)=S)cc1)NC(=O)c1ccccc1
inactive: [1] 32.8% | [2] 27% | [3] 29.3% | [4] 39.8% | [5] 39.2% | [6] 31.8%

CCCc1c(C(=O)OCC)[nH]c(-c2ccc(-c3[nH]c(C(=O)OCC)c(CCC)c3C(=O)OCC)s2)c1C(=O)OCC
inactive: [1] -11.8% | [2] -11.3% | [3] -21.6% | [4] 3% | [5] -12.6% | [6] -16.1%

c1ccc(-c2c(-c3ccc4c(c3)OCO4)c(-c3ccc4c(c3)OCO4)c(-c3ccccc3)c3ccccc23)cc1
inactive: [1] 32.4% | [2] 20.6% | [3] 19.8% | [4] 28.2% | [5] -1.95% | [6] 23.4%

Cn1cnc2ncnc(Oc3ccc(Cl)cc3)c21
inactive: [1] -13.5% | [2] -10.3% | [3] -2.95% | [4] 4.45% | [5] -27.1% | [6] -14.1%

COc1cc(Br)c(C=Nc2cccc3cc(OC)c(OC)cc23)cc1OC
inactive: [1] -0.9% | [2] -14.3% | [3] -9.9% | [4] 20.4% | [5] -27.1% | [6] -15.9%

NC(=O)C1OC1(c1ccccc1)c1ccccc1 (stereo unspecified)
inactive: [1] 20.8% | [2] 5.2% | [3] 3.05% | [4] -2.1% | [5] 4.15% | [6] 3.15%

O=C(O)CCC(=O)C(Cc1ccccc1)NC(=O)c1ccccc1 (stereo unspecified)
inactive: [1] -14.4% | [2] -16.6% | [3] -10.1% | [4] -4.05% | [5] 6.1% | [6] -10.4%

COc1cc(C2=N/C(=C\c3cccc([N+](=O)[O-])c3)C(=O)O2)cc(OC)c1OC
inactive: [1] -0.45% | [2] -7.25% | [3] 11.6% | [4] -8.05% | [5] -0.2% | [6] -22.5%

COc1cc(Cl)ccc1NC(=O)COc1ccc(Cl)cc1
inactive: [1] 4.55% | [2] 0.5% | [3] -12.8% | [4] -3.6% | [5] 20% | [6] -17.1%

O=[N+]([O-])c1ccc(S(=O)(=O)SC(F)(F)F)cc1
inactive: [1] 14.7% | [2] 3.85% | [3] -1% | [4] -47.1% | [5] -3.25% | [6] 11.3%

CN(C)C1(C(=O)O)c2ccccc2-c2ccccc21
inactive: [1] 9.85% | [2] 10.6% | [3] 21.8% | [4] -3.45% | [5] 16.3% | [6] -3.3%

CCCC[n+]1cccc(C(N)=O)c1
inactive: [1] -3.55% | [2] -19.9% | [3] 3.35% | [4] 0.4% | [5] 12.8% | [6] -2.15%

O=S(=O)(O)CCCO
inactive: [1] 0.4% | [2] -44.3% | [3] -14.7% | [4] -1.05% | [5] -0.45% | [6] -2.4%

O=C1CCC(=O)N1Cc1ccc(Cl)cc1
inactive: [1] -4.7% | [2] 5.5% | [3] -1.1% | [4] -13.6% | [5] -3.8% | [6] -4.1%

Cc1ccc(S(=O)(=O)N(CCOc2c3occc3cc3ccc(=O)oc23)CCN(CCN(CCOc2c3occc3cc3ccc(=O)oc23)S(=O)(=O)c2ccc(C)cc2)S(=O)(=O)c2ccc(C)cc2)cc1
inactive: [1] -10.2% | [2] -11.7% | [3] -14.4% | [4] -31.6% | [5] -21.1% | [6] -6.8%

CN(C)CC1CCCC(CN(C)C)C1=NOC(=O)c1ccccc1 (stereo unspecified)
inactive: [1] -8.15% | [2] -33.8% | [3] -2.3% | [4] -21.4% | [5] 8.05% | [6] -27.8%

C[C@H]1S[C@@H](c2ccc(Cl)cc2Cl)N(NC(=O)c2ccncc2)C1=O
inactive: [1] 57.9% | [2] 45% | [3] 40% | [4] 46.9% | [5] 52.1% | [6] 39.3%

C#CCNC(=O)NCCCl
inactive: [1] 18.9% | [2] -3.45% | [3] -0.3% | [4] -34.1% | [5] 27.9% | [6] 2.65%

COc1c2occc2c(Br)c2ccc(=O)oc12
inactive: [1] 13% | [2] 0.35% | [3] 19.4% | [4] 7.45% | [5] 51.8% | [6] 8.6%

COc1ccc(NC(=O)c2cccc([N+](=O)[O-])c2)cc1
inactive: [1] 8.1% | [2] 23.1% | [3] 24.6% | [4] 1.8% | [5] 4.1% | [6] 5.8%

CC(=O)c1ccc(N2C(=O)C/C(=C/c3ccccc3O)C2=O)cc1
inactive: [1] 16.1% | [2] 0.05% | [3] 9.3% | [4] -20.9% | [5] 5.2% | [6] 16.6%

CC1(C)OC(C)(C)c2c1nnc(-c1cccc([N+](=O)[O-])c1)[n+]2[O-]
inactive: [1] -19.5% | [2] -26.2% | [3] 18.6% | [4] 1.3% | [5] 11.6% | [6] -3.55%

Nc1cccc(C(F)(F)F)c1
inactive: [1] -20.8% | [2] 0.25% | [3] -16.3% | [4] -58.5% | [5] 18.4% | [6] -0.05%

Nc1cc2c(cc1I)-c1ccccc1C2O (stereo unspecified)
inactive: [1] 1.65% | [2] 4.55% | [3] -12.8% | [4] -2.9% | [5] 11.2% | [6] -8.75%

CNCCSSCCN
inactive: [1] -10.2% | [2] -0.95% | [3] -6.3% | [4] -18.8% | [5] 2.6% | [6] 0.95%

CCSc1nnc2c(-c3ccccc3)n[nH]c2n1
inactive: [1] -0.75% | [2] -0.05% | [3] -21.8% | [4] -25.9% | [5] -27.6% | [6] -12.1%

CC[N+](C)(CC)C(Cc1ccccc1)c1ccccc1 (stereo unspecified)
inactive: [1] 1% | [2] 8.8% | [3] 24.6% | [4] 23% | [5] -5.8% | [6] 4.3%

COc1cc2cccc(N=Cc3ccccc3Cl)c2cc1OC
inactive: [1] -8.7% | [2] -7.4% | [3] -11.3% | [4] 27.9% | [5] 8.55% | [6] -3.8%

CCC(C)(C)C(O)c1ccc2c(c1)OCO2 (stereo unspecified)
inactive: [1] -0.2% | [2] -13.2% | [3] 4.1% | [4] -7.65% | [5] 1.3% | [6] -28.5%

Cc1nc2ccc(N)cc2oc1=O
inactive: [1] 6.55% | [2] 15.1% | [3] 15.2% | [4] -28.9% | [5] 0.8% | [6] 9.35%

C/C(=N\N)c1ccc(Cl)cc1O
inactive: [1] 7.45% | [2] -34.2% | [3] 7.2% | [4] 4.25% | [5] 3.5% | [6] 16%

CC1(c2nc3ccccc3s2)CCCO1 (stereo unspecified)
inactive: [1] -6.1% | [2] 23.8% | [3] 7.6% | [4] -13.7% | [5] 7.55% | [6] 8.4%

c1ccc(C2=NCC(c3ccccc3)(C3(c4ccccc4)SCCCS3)O2)cc1 (stereo unspecified)
inactive: [1] 30.8% | [2] 5.15% | [3] 12.7% | [4] -13.8% | [5] -3.35% | [6] 6.55%
